Source: PubChem
JMJD2A Tudor – JMJD2A Tudor domain (human) inhibition. AID 504339. O75164. actives 4.4% (n = 390,000). AlphaScreen JMJD2A-Tudor / H3K4me3 peptide binding. Potency, µM (doses to about 114 µM), for inactives: at the top dose activity change, negative = inhibition, most hits filed as inhibitors; also: % is scaled to controls: 0 for no effect and ±100 for the full control effect; nearly all actives have a fitted effect of over 50% in size
BAZ2B block – BAZ2B (human) inhibition; AlphaScreen BAZ2B-H3K14Ac peptide displacement; Potency, µM (series often up to 114 µM), inactives show at the highest dose activity change, negative = inhibition, most hits filed as inhibitors; actives 4.4% (n = 360,000); AID 504333; also: % is scaled to controls: 0 for no effect and ±100 for the full control effect; nearly all actives have a fitted effect of over 60% in size
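BAZ2B (50 nM) with biotin-H3(5-23)K14Ac peptide (50 nM) in PBS pH 7.4, 0.01% Tween-20, preformed 30 min, then compound 30 min at room temperature; top concentration 110uM. AlphaScreen streptavidin donor/nickel chelate acceptor beads (10 ug/mL final), 20 min dark, signal read.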
HP1b chromo inh – blocks HP1-beta chromodomain binding to methylated histone tails; AlphaScreen HP1-beta / biotin-H3K9me3 peptide binding; Potency, µM (titrated, usually from 114 µM), without a hit: top-dose activity change, negative = inhibition, usual class: inhibitors; AID 540317; actives 0.56% (n = 390,000); also: nearly all actives have a fitted effect of over 70% in size
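HP1-beta protein (50 nM final) preincubated 30 min at room temperature with biotinylated H3(1-18)K9me3 peptide (50 nM) in PBS pH 7.4, 0.01% Tween-20, then compound added for 30 min. AlphaScreen streptavidin donor/nickel chelate acceptor beads (10 ug/mL final), 30 min dark, luminescence read.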
L3MBTL1 inh – inhibitors of human L3MBTL1 | AID 485360 | Q9Y468 | Potency, µM (doses to about 57.1 µM), for inactives: top-dose activity, negative = inhibition, most hits filed as inhibitors | actives 0.66% (n = 230,000) | AlphaScreen L3MBTL1–H3K9me1 peptide binding; also: % is scaled to controls: 0 for no effect and ±100 for the full control effect; nearly all actives have a fitted effect of over 60% in size
Target sequence (Q9Y468 whole entry, looked up): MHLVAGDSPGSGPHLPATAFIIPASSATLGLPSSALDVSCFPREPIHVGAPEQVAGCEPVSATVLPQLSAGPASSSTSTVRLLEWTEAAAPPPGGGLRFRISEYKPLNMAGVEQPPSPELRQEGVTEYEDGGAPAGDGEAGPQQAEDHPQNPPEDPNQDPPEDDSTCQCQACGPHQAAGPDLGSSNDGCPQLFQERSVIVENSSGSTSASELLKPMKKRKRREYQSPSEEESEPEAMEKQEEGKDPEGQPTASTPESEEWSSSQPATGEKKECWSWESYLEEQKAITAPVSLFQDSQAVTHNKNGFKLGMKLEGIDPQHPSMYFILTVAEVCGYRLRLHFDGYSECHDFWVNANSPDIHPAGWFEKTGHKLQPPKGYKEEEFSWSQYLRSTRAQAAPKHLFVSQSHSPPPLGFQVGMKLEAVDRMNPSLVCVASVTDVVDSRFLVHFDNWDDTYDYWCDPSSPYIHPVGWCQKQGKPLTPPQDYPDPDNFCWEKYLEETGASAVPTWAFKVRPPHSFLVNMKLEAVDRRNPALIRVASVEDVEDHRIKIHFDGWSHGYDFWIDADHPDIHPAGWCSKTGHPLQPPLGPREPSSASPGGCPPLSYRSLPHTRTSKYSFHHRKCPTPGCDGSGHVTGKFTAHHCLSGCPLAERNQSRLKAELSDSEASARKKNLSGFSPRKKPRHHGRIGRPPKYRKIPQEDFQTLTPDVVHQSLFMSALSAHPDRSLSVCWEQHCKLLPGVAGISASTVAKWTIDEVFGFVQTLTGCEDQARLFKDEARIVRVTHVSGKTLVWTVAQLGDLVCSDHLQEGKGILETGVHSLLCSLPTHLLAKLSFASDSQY
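AlphaScreen assay: L3MBTL1 (50 nM final) was preincubated 30 min at room temperature with biotinylated H3(1-15)K9me1 peptide (75 nM final), then 30 min with library compounds; streptavidin donor and nickel chelate acceptor beads (10 ug/mL final) added, 30 min dark.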
PLK1 PBD block – inhibitors of human PLK1 polo-box domain binding | AID 720504 | actives 2.8% (n = 360,000) | P53350 | Potency, µM, without a hit: max response, negative = inhibition, hits mostly inhibitors | Plk1 PBD binding of FITC phosphopeptide, fluorescence polarization; also: series mostly up to about 57 µM; % is scaled to controls: 0 for no effect and ±100 for the full control effect; nearly all actives have a fitted effect of over 65% in size
VDR inhibitor – vitamin D3 receptor (human) inhibition; P11473; VDR-SRC2-3 peptide fluorescence polarization, 2 h; Potency, µM, without a hit: max response, negative = inhibition, actives largely listed as inhibitors; actives 0.93% (n = 400,000); AID 504847; also: % is scaled to controls: 0 for no effect and ±100 for the full control effect
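Fluorescence polarization assay measuring small-molecule disruption of VDR binding to the coregulator peptide SRC2-3. Compounds were pin-transferred (23 nl) into the reagent mix and incubated 2 h at room temperature before reading.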
* hit, by the source's call; ? = inconclusive; . = no result shown; [ ] = another dose, or the depositor's remark. Hits are enriched below; roughly 6.9% of the tested compounds scored in any of these assays. Calls follow the shape of the dose curve; as a rule, active = well fitted curve in the direction sought with a large enough effect; inconclusive = small, poorly fitted or top-dose-only effect, or another doubt; inactive = no such curve, though single readings can be large; an effect the other way counts as inactive or inconclusive. Potency is read from the fitted curve at half-maximal effect.

SMILES | JMJD2A Tudor | BAZ2B block | HP1b chromo inh | L3MBTL1 inh | PLK1 PBD block | VDR inhibitor
COc1cccc(CN2CCN(C(=O)c3ccc(-c4ccccc4)cc3)CC2)c1 | 2.24µM* | 50.1µM* | 31.6µM* | -12.8% | -0.4% | 0.1%
COCCNC(=O)/C(C#N)=C/c1cccs1 | 8.5% | 5.1% | 7.0% | 6.1% | 25.0% | 3.6%
C#CCOCCOCCOCCNc1nc(N2CCN(C(=O)CCCCCCCCCCNC(=O)[C@H](CCCCN)n3cc(C[C@@H](C)CC)nn3)CC2)nc(N2CCN(C(=O)CCCCCCCCCCNC(=O)[C@H](CCCCN)n3cc(C[C@@H](C)CC)nn3)CC2)n1 | 50.1µM* | . | 70.8µM* | . | -1.0% | 57.5%
O=C(CCCc1ccccc1)N1CCN(C2CCCCC2)CC1 | -8.3% | -35.9% | 4.1% | -2.3% | -10.4% | -5.7%
O=c1[nH][nH]c2c(N=Cc3ccccc3O)ccc(F)c12 | ? | 10µM* | 11.2µM* | 3.55µM* | 10.6µM* | ?
CCOC(=O)C1CCCCN1Cc1ccc(OC)c(OC)c1 (centres undefined) | 20µM* | 56.2µM* | ? | 5.0% | -7.8% | 15.7%
O=C1C=C(c2ccc(C(=O)O)c(Cl)c2)C[C@@H](c2ccc3c(c2)OCO3)C1 | 70.8µM* | . | 20.3% | -15.6% | -16.7% | -6.3%
CN(N)c1ccc2c(C(F)(F)F)cc(C(F)(F)F)nc2n1 | ? | ? | -15.4% | . | 23.8µM* | -12.1%
CN(Cc1ccccc1)C(=O)c1cc(-c2cccc(Cl)c2)on1 | 122.2% | 151.6% | 117.6% | . | . | -12.3%
CCOC(=O)C1=C(C)NC2=C(C(=O)c3ccccc32)C1c1cccc2ccccc12 (centres undefined) | 20µM* | 35.5µM* | ? | . | -6.6% | -5.5%
CCCn1c(NCc2ccccn2)nc2ccccc21 | 20µM* | 56.2µM* | 12.0% | -14.9% | -6.4% | -16.2%
CC(=O)CC1OC(=O)C(Br)=C1NCc1ccccc1 (centres undefined) | -19.0% | -1.9% | -22.4% | -7.2% | 26.7µM* | ?
CCc1ccc(-c2cc(C)no2)cc1S(=O)(=O)Nc1cc(OC)c(OC)c(OC)c1 | 0.3% | -4.0% | 21.2% | . | . | 3.9%
COc1ccccc1C(=O)Nc1nc2nc(C)c(Cc3ccccc3)c(=O)n2[nH]1 | -30.2% | ? | 32.1% | . | . | -17.3%
O=c1[nH]c(/C=C/c2cccnc2)c([N+](=O)[O-])c(=O)[nH]1 | -1.5%[11.4 µM] | -2.9% | 32.7% | . | -5.4% | -14.7%
S=c1[nH]nc(-c2cc(-c3ccco3)[nH]n2)n1-c1ccccc1 | 50.1µM* | ? | -0.9% | 0.9% | -17.2% | -3.7%
CCOC(=O)CC1Sc2ccccc2NC1=O (centres undefined) | 0.0% | -4.6% | 36.0% | 17.1% | -26.3% | 0.2%
C#CCOCCOCCOCCNc1nc(N2CCOCC2)nc(N2CCN(C(=O)[C@H]([C@@H](C)CC)n3cc([C@@H](N)CO)nn3)CC2)n1 | -26.2% | -26.8% | ? | -5.7% | -2.2% | -10.4%
CCN1C=C(Cc2cccs2)C2=C(C1)C(c1cccs1)C(C#N)=C(N)O2 (centres undefined) | ? | 35.5µM* | -33.5% | ? | -11.9% | 15.9%
O=C(CCNC(=O)Cn1cnc2ccccc2c1=O)NCCC1=CCCCC1 | 6.9%[11.4 µM] | 3.6% | -9.5% | -12.8%[11.4 µM] | 26.7µM* | -9.6%
C=CCOc1cccc(/C=C\c2nc(O)c([N+](=O)[O-])c(=O)[nH]2)c1 | -14.1% | -23.4% | 14.5% | . | -7.3% | 14.1µM*
CCn1nnc(NC(=O)CSc2ccc(Cl)cc2)n1 | ? | ? | -15.5% | ? | 26.7µM* | -4.1%
CCOc1ccc(CNC(=O)c2ccc(NC(=O)N3CCSc4ncccc43)cc2)cc1OC | -0.7% | -18.0% | 33.6% | . | . | 7.8%
O=C(c1ccc(N2CCOCC2)c([N+](=O)[O-])c1)N1CCN(c2ccccc2)CC1 | -34.3% | . | -0.3%[57 µM] | . | ? | 19.8%
COc1ccc2cc3c(N)nn(C(=O)c4ccc(F)cc4)c3nc2c1 | -16.7% | -13.9% | 37.4% | . | -15.5% | 7.8%
SMILES | JMJD2A Tudor | BAZ2B block | HP1b chromo inh | L3MBTL1 inh | PLK1 PBD block | VDR inhibitor
Cc1noc(C)c1C(=O)Nc1ccc(F)cc1F | -15.8% | 6.5% | 16.0% | . | 0.7% | 13.5%
Cc1nc(SCC(=O)N2CCOCC2)c2c3c(sc2n1)CCC3 | -17.2% | . | -4.2% | -3.0% | -7.2% | -5.6%
Cc1cc(/C=N/n2cnnc2)c(C)n1-c1ccc(OCc2ccc(F)cc2)cc1 | 56.2µM* | ? | ? | -16.5% | -2.5% | -6.5%
O=C(Cn1c(=O)oc2cc(S(=O)(=O)N3CCCCCC3)ccc21)Nc1cccc(C(F)(F)F)c1 | -12.2% | 2.2% | 18.0% | . | . | 1.0%
Cc1ccc(NC(=O)c2nc3nccc(C)n3n2)c(C)c1 | 2.1% | -3.8% | 22.6% | 46.9% | -2.3% | 3.3%
Cc1ccc(S(=O)(=O)NCc2n[nH]c(=S)n2C)cc1 | 7.94µM* | 5.6% | 22.7% | 5.8% | -8.2% | -3.8%
CC(C)CCNC(=O)C1CCN(S(=O)(=O)c2cccc3nsnc23)CC1 | -8.3% | . | 24.8% | . | . | ?
Cc1ccn2c(c1)nc(=S)n2C(=O)c1ccccc1 | -13.8% | 8.7% | -23.8% | -12.7% | 21.2µM* | -4.9%
O=C(CCCN1C(=O)/C(=C/c2cccs2)SC1=S)Nc1ccccn1 | ? | ? | ? | 35.5µM* | 18.9µM* | -19.0%
O=C(OCC(=O)N1CCN(C(=O)c2ccco2)CC1)c1ccccc1NCCO | 31.6µM* | ? | -1.7% | -20.1% | -20.6% | -4.6%
CC(CCc1ccccc1)NC(=O)C(Cc1ccccc1)NC(N)=O (centres undefined) | -13.4% | -1.8% | -29.7% | . | -10.1% | -7.4%
Cc1ccc(S(=O)(=O)c2nc(Nc3ccccc3)sc2Cl)cc1 | ? | -3.6% | -19.1% | -2.3% | 29.9µM* | -16.8%
CC1(C)Cc2cccc(OCC(=O)NCc3cccs3)c2O1 | -9.7% | 8.7% | 25.9% | 3.3% | -7.0% | -8.7%
